# Assay results as given in ChEMBL document CHEMBL3988442, “University of Dundee, Small-Polar-MMV Screening Library” (2021).
# The campaign covered roughly 69,000 compounds. About 1,000 (1.4%) showed an effect of 50% or more. Many of the other results were omitted from the sample, so strong results are more common in it than they were.
# System: Leishmania donovani
# Experiment: Leishmania intramacrophage assay
# Assay type: functional, organism-based
# Parameters: scale not given: in the data most compounds retested in dose-response had high values
smiles,measurement,setting,value
COC[C@H]1CCCN1c1nccc(-c2cnn(-c3ccccc3C)c2)n1,Percent Effect,"30.3 µM, […]",41.43%
Cc1ccccc1-n1cc(-c2ccnc(N3CCCC(O)C3)n2)cn1 (centres undefined),Percent Effect,"30.3 µM, […]",16.96%
Cc1ccccc1-n1cc(-c2ccnc(N3CCCC(CN)C3)n2)cn1 (centres undefined),Percent Effect,"30.3 µM, […]",67.45%
COc1ccccc1N1CCN(Cc2nccc(OC)c2OC)CC1=O,Percent Effect,"30.3 µM, […]",-10.47%
CN(Cc1ccc2c(c1)OCO2)C(=O)c1ccc(C2CCCO2)s1 (centres undefined),Percent Effect,"30.3 µM, […]",-16.35%
CC1CCCN(CCCNC(=O)Cc2csc(-c3ccoc3)n2)C1 (centres undefined),Percent Effect,"30.3 µM, […]",9.746%
O=C(CCNc1ncccn1)NCc1ccc(Br)s1,Percent Effect,"30.3 µM, […]",14.9%
Cc1nn(C)c2c(N(C)Cc3ccco3)nc(C3CC3)nc12,Percent Effect,"30.3 µM, […]",10.49%
Cc1nn(C)c(C)c1CN(C)c1nc(C2CC2)nc2c(C)nn(C)c12,Percent Effect,"30.3 µM, […]",-21.06%
Cc1nn(C)c2c(N(C)Cc3cccs3)nc(C3CC3)nc12,Percent Effect,"30.3 µM, […]",56.51%
CN1CCOC(CNCCOc2cccc(C#N)c2)C1 (centres undefined),Percent Effect,"30.3 µM, […]",25.34%
Cn1cccc1C(=O)NCc1cn2c(n1)CN(CC1CCOC1)CC2 (centres undefined),Percent Effect,"30.3 µM, […]",22.42%
CC(C)CCN1CCN(C(=O)c2ccc(=O)[nH]n2)CC1,Percent Effect,"30.3 µM, […]",20.4%
Cc1cc(NC(=O)CN2CCCC2c2noc(C(C)C)n2)on1 (centres undefined),Percent Effect,30 µM,7.102%
CC(=O)N1CCN(C(=O)Cn2ccc3c(Cl)cccc32)CC1,Percent Effect,"30.3 µM, […]",1.884%
O=C(Cn1ccc2c(Cl)cccc21)N1CCCC1,Percent Effect,"30.3 µM, […]",16.62%
CN1CCN(C(=O)Cn2ccc3c(Cl)cccc32)CC1,Percent Effect,"30.3 µM, […]",54.77%
Cc1cc(C)c(CNC(=O)N2CCN(c3ncccn3)CC2)c(=O)[nH]1,Percent Effect,"30 µM, 30.03 µM",-5.034%
COc1cccc(C(=O)N2CCN(CC(O)c3ccccc3)CC2)c1 (centres undefined),Percent Effect,"30.3 µM, […]",-2.836%
COCCN1CCC(NCc2cccc(C)c2)C1 (centres undefined),Percent Effect,30 µM,11.56%
O=C(C(CNCc1cccc(O)c1)c1ccccc1)N1CCOCC1 (centres undefined),Percent Effect,"30.3 µM, […]",17.14%
Cc1cccc(CNC(CN2CCN(C)CC2)c2ccccc2)c1 (centres undefined),Percent Effect,"30 µM, 30.03 µM",98.99%
COc1ccc(C(CN2CCN(C)CC2)Nc2ncccn2)cc1 (centres undefined),Percent Effect,"30.3 µM, […]",-7.981%
CNS(=O)(=O)c1cccc(C(C)NCc2cccc(O)c2)c1 (centres undefined),Percent Effect,"30.3 µM, […]",23.7%
COc1cccc(CNC(CN2CCN(C)CC2)c2ccccc2)c1 (centres undefined),Percent Effect,"30 µM, 30.03 µM",76.19%
Cc1cc(C)cc(CNC(c2ccccc2)c2nccn2C)c1 (centres undefined),Percent Effect,30 µM,35.61%
O=C(c1nnn(-c2ccc(F)cc2)n1)N1CCC(O)CC1,Percent Effect,"30.3 µM, […]",1.215%
O=C(c1cn(CCN2CCCCC2)nn1)N1CCSCC1,Percent Effect,"30.3 µM, […]",25.8%
CC(O)CN1CC(C)(C)CN(C(=O)CCc2ccccc2)CC1=O (centres undefined),Percent Effect,"30.3 µM, […]",-1.72%
O=C(CN1CCOC(Cn2cccn2)C1)NCCc1ccc(F)cc1 (centres undefined),Percent Effect,"30 µM, 30.03 µM",1.853%
O=C(Cc1ccsc1)N1CCc2ccc(=O)n(CC3CC3)c2CC1,Percent Effect,"30.3 µM, […]",10.53%
COCCn1c2c(ccc1=O)CCN(C(=O)Cc1ccsc1)CC2,Percent Effect,"30.3 µM, […]",55.32%
COCCn1c2c(ccc1=O)CCN(C(=O)Cc1cccs1)CC2,Percent Effect,"30.3 µM, […]",20.34%
O=C(O)c1cccc(S(=O)(=O)N2CCOc3ccccc32)c1,Percent Effect,30 µM,14.21%
COc1ccc(C2CC(=O)NCc3nc(N(C)C)sc32)c(O)c1 (centres undefined),Percent Effect,"30.3 µM, […]",16.16%
COc1ccc(C(C)C)cc1C1CC(=O)NCc2nc(N(C)C)sc21 (centres undefined),Percent Effect,"30.3 µM, […]",60.09%
COc1cc2c(cc1C1CC(=O)NCc3nc(N(C)C)sc31)CCC2 (centres undefined),Percent Effect,"30.3 µM, […]",11.87%
C[C@@H]1CN(C2CCN(c3ccccc3)CC2)CC[C@@]1(O)C1CCOCC1,Percent Effect,"30.3 µM, […]",22.22%
C[C@@H]1CN(C2CCCCC2)CC[C@@]1(O)C1CCOCC1,Percent Effect,"30.3 µM, […]",-0.4391%
C[C@@H]1CN(C2Cc3ccccc3C2)CC[C@@]1(O)C1CCOCC1,Percent Effect,"30.3 µM, […]",63.81%
CN(C)C(=O)NC1COC2(CCN(Cc3nccn3C)CC2)C1 (centres undefined),Percent Effect,"30 µM, 30.03 µM",3.872%
c1cnnc(N2CCCC2CNCc2nc(-c3ccoc3)no2)c1 (centres undefined),Percent Effect,30 µM,14.13%
COC(=O)c1cccn1C1CCN(Cc2cccnc2)CC1,Percent Effect,30 µM,38.52%
O=C(O)C(F)(F)F.c1csc(CN2CCCn3cnc(COCC4CC4)c3C2)n1,Percent Effect,"30.3 µM, […]",26.9%
COCc1nn(C(C)C)c2c1CCN(Cc1ccc(C)s1)C2.O=C(O)C(F)(F)F,Percent Effect,"30 µM, 30.03 µM",26.5%
O=C(O)C(F)(F)F.c1ccc(CN2CCCn3nnc(Cn4cccc4)c3C2)nc1,Percent Effect,"30.3 µM, […]",-22.64%
O=C(O)C(F)(F)F.c1csc(CN2CCCn3nnc(COCC4CC4)c3C2)n1,Percent Effect,"30.3 µM, […]",52.28%
Cc1ccc(CN2CCc3c(COCC4CC4)nn(C)c3C2)s1.O=C(O)C(F)(F)F,Percent Effect,"30.3 µM, […]",25.61%
Cc1ccc(CN2CCCn3nnc(COCCN(C)C)c3C2)s1.O=C(O)C(F)(F)F.O=C(O)C(F)(F)F,Percent Effect,"30.3 µM, […]",66.44%
Fc1ccc(CN2CCCn3nnc(COCC4CC4)c3C2)cc1.O=C(O)C(F)(F)F,Percent Effect,"30.3 µM, […]",-0.08958%
Cc1ccc(CN2Cc3nnn(C)c3C(COCCN(C)C)C2)s1.O=C(O)C(F)(F)F.O=C(O)C(F)(F)F (centres undefined),Percent Effect,"30 µM, 30.03 µM",25.22%
Cc1ccc(CN2CCc3c(COC(C)C)nn(C)c3C2)s1.O=C(O)C(F)(F)F,Percent Effect,"30.3 µM, […]",54.88%
O=C(O)C(F)(F)F.c1ccc(CN2CCCn3nnc(CNc4ncccn4)c3C2)nc1,Percent Effect,"30.3 µM, […]",67.35%
Cc1ccc(CN2CCCn3nnc(COCC4CC4)c3C2)s1.O=C(O)C(F)(F)F,Percent Effect,"30 µM, 30.03 µM",16.69%
O=C(O)C(F)(F)F.c1cnc(NCc2nnn3c2CN(Cc2ccco2)CCC3)nc1,Percent Effect,"30.3 µM, […]",-8.13%
Cc1ccccc1CN1C[C@@H]2CC[C@H](C1)N(CC1CCC1)C2=O,Percent Effect,"30.3 µM, […]",6.524%
COCc1noc(CN2C[C@H](C3CC3)[C@@H](N(C)C)C2)n1,Percent Effect,"30.3 µM, […]",0.8667%
COCCOCCNS(=O)(=O)C1CS(=O)(=O)c2ccccc21 (centres undefined),Percent Effect,"30.3 µM, […]",-2.938%
O=C(Nc1ccc(F)cc1)C1CNCCN1C(=O)CCc1cccnc1 (centres undefined),Percent Effect,"30.3 µM, […]",21.52%
CC1CN(C)CCN1C(=O)c1ccn(-c2ccc(F)cc2)n1 (centres undefined),Percent Effect,30 µM,12.79%
CN(CCN1CCCCCC1)C(=O)c1cc(CN2CCCC(O)C2)on1 (centres undefined),Percent Effect,"30.3 µM, […]",28.93%
COc1cccc2c1OCCCN(Cc1ccc(C(N)=O)c(=O)[nH]1)C2,Percent Effect,"30.3 µM, […]",18.01%
COc1c(CNCc2ccccc2CN2CCOCC2)c(C)nn1C,Percent Effect,"30.3 µM, […]",15.12%
O=C(CN1CCc2cncnc2C1)NC1CCCCNC1=O (centres undefined),Percent Effect,"30.3 µM, […]",3.811%
